# Among all 5,500 compounds or so, about 2,000 (36%) were called active. Roughly 18% stayed inconclusive and do not appear here. The list shows a part of the results. Values without a mark were called inactive. No stated cut-off is given here; in the data, active means normalized growth mostly below about 0.91 (no sharp cut-off); inconclusive means no clear call, values can overlap the other calls; inactive means mostly above about 0.92.
# Test: chemical genetic growth profiling, strain panel (AID 1159580);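 further: tested at 20 µM; growth read once vehicle control cultures reached saturation at 30 °C; 1 = growth at the plate median or of vehicle wells; lower values mean less growth of the strain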
# Details: S. cerevisiae deletion strains, growth OD
compound,measurement,setting,value
Fc1ccc(C(OCCN2CCN(CCCc3ccccc3)CC2)c2ccc(F)cc2)cc1,normalized growth,"locus YAL040C, strain CLN3, active compounds read low",1.02
same,normalized growth,"locus YCL061C, strain MRC1 (second series), active compounds read low",0.881 (active)
same,normalized growth,"locus YDR150W, strain NUM1, active compounds read low",0.78 (active)
same,normalized growth,"locus YDR363W, strain ESC2, active compounds read low",0.851 (active)
same,normalized growth,"locus YER002W, strain NOP16, active compounds read low",1.06
same,normalized growth,"locus YGR078C, strain PAC10, active compounds read low",0.868 (active)
same,normalized growth,"locus YGR229C, strain SMI1, active compounds read low",0.0957 (active)
same,normalized growth,"locus YJR075W, strain HOC1, active compounds read low",0.797 (active)
same,normalized growth,"locus YMR263W, strain SAP30, active compounds read low",0.997
same,normalized growth,"locus YMR307W, strain GAS1, active compounds read low",0.891 (active)
same,normalized growth,"locus YNL153C, strain GIM3, active compounds read low",0.661 (active)
same,normalized growth,"locus YNL175C, strain NOP13, active compounds read low",0.972
same,normalized growth,"locus YNL197C, strain WHI3, active compounds read low",1.08
same,normalized growth,"locus YNL224C, strain SQS1, active compounds read low",1.05
same,normalized growth,"locus YNL322C, strain KRE1, active compounds read low",0.705 (active)
same,normalized growth,"locus YOR083W, strain WHI5 (second series), active compounds read low",0.903
same,normalized growth,"locus YPL055C, strain LGE1, active compounds read low",0.583 (active)

# Reference: PubChem BioAssay AID1159580 (chemical genetic matrix, 2015)
